Screening data: PubChem BioAssay, The Scripps Research Institute Molecular Screening Center
MITF primary: inhibitors of human MITF; AlphaScreen MITF homodimerization, bead proximity signal; O75030; 650,000 tested, 0.91% active; inhibition, % at 2.6 µM; AID 1259374; in the data active = inhibition above about 50%
GPR151 activ: activators of human GPR151 | Q8TDV0 | PathHunter beta-arrestin GPR151 cells, luminescence | activation, % at 11.2 µM | 650,000 tested, 1% active | AID 1508602; in the data active = activation above about 4.9%
FBW7 activator: activators of human E3 ligase FBW7; normalized activity (activation), % at 26.1 µM; 650,000 tested, 0.13% active; AlphaScreen FBW7–phospho-cyclin E peptide binding, activator screen; in the data active = normalized activity above about 1.9%;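 also: purified mutant Fbw7 with reduced substrate affinity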
Target sequence (Q969H0 whole entry, looked up): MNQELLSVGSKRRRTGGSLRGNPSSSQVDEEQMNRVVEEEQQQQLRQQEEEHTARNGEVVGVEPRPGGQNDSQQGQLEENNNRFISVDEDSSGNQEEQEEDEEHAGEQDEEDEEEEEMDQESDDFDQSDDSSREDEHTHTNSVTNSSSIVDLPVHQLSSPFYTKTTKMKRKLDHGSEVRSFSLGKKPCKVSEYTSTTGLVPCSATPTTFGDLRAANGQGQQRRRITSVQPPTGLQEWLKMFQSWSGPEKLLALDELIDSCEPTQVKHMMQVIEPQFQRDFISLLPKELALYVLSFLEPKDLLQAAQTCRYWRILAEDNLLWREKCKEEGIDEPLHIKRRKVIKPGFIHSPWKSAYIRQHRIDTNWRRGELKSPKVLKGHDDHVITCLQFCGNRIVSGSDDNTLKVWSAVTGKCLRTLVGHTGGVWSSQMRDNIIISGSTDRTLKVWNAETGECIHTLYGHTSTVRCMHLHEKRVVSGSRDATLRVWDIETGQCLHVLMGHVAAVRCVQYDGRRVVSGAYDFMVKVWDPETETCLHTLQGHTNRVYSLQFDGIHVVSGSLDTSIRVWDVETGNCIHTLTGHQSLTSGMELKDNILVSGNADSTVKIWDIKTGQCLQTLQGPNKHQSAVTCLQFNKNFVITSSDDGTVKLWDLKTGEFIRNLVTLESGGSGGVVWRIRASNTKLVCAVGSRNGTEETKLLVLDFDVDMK
TEAD-YAP block: TEAD-YAP interaction inhibition. HEK-TIYL cells, TEAD-Gal4/YAP UAS-luciferase luminescence. inhibition, % at 9.12 µM. 640,000 tested, 1.4% active; in the data active = inhibition above about 32%
Of the large screens only hits and unclear results are named; the others gave an inactive call. Shown are actives, neighbours in structure and some others; about 3.5% of the full set was active somewhere.

COc1cccc(CNC(=O)c2c(-c3ccccc3)nc3ccccn23)c1	none
Cc1nc(-c2ccc(NC(=O)c3ccc(C)c(C)c3)cc2)cs1	none
c1ccc(OCCNc2nc(Nc3ccncn3)nc3nc[nH]c23)cc1	FBW7 activator 32.8
Cc1sc(NC(=O)c2ccccc2Cl)c(C#N)c1C	FBW7 activator 2.6
CCc1ccc(OCC(=O)NCc2cccs2)cc1	none
N#Cc1cnc(N)c(C#N)c1Nc1ccccc1	TEAD-YAP block 38
CC(=O)NC(c1ccc(Cl)cc1Cl)c1ccc2cccnc2c1O (stereo not given)	TEAD-YAP block 89
Cc1ccc(Cn2c(NCCO)nc3c2c(=O)n(C)c(=O)n3C)cc1	TEAD-YAP block 42.0
COc1ccc(/C=C2/SC(=S)N(CCC(=O)O)C2=O)cc1	TEAD-YAP block 58
Cc1cccc(NC(=O)CCC(=O)NCc2ccccc2)c1C	none
CCN(CC(=O)Nc1ccccc1C(F)(F)F)CC(=O)Nc1cccc2ccccc12	none
O=C(OC[C@H]1O[C@H](OC(=O)c2cc(O)c(O)c(OC(=O)c3cc(O)c(O)c(O)c3)c2)[C@H](OC(=O)c2cc(O)c(O)c(OC(=O)c3cc(O)c(O)c(O)c3)c2)[C@@H](OC(=O)c2cc(O)c(O)c(OC(=O)c3cc(O)c(O)c(O)c3)c2)[C@@H]1OC(=O)c1cc(O)c(O)c(OC(=O)c2cc(O)c(O)c(O)c2)c1)c1cc(O)c(O)c(OC(=O)c2cc(O)c(O)c(O)c2)c1	MITF primary 112
COc1cc(Cl)cc(/C=N\NC(=O)c2ccc3c(c2)OCO3)c1O	TEAD-YAP block 74
CCN(CC)C(=O)C1CCCN(c2nc(NCCN3CCOCC3)c3ncn(C(C)C)c3n2)C1 (stereo not given)	none
Cc1sc(NC(=O)c2ccco2)c(C(c2cccnc2)N2CCN(c3ccccc3F)CC2)c1C (stereo not given)	TEAD-YAP block 36.6
CC(=O)N(C1=C(N2CCOCC2)C(=O)c2ccccc2C1=O)c1ccc(F)c(F)c1	TEAD-YAP block 32
Cc1cc(OCCCCN2CC(C)OC(C)C2)ccc1[N+](=O)[O-] (stereo not given)	none
CCOC(=O)c1oc2ccccc2c1NC(=O)c1nn(C)cc1C	none
N#Cc1ccccc1Cn1nc(-c2cccc3ncccc23)oc1=O	TEAD-YAP block 53
CCCCNc1ncnc2scc(-c3ccccc3)c12	TEAD-YAP block 56
Cc1ccc(CC(=O)NCc2cccs2)cc1C	TEAD-YAP block 45
COC(=O)c1cnc(N2CCCCCC2)c2ccccc12	none
O=C1C2C(C(=O)N1c1ccccc1)C1C=CC2C12CC2 (stereo not given)	none
CCOC(=O)N1CCN(C(=O)CSc2nc(-c3ccc(OC)cc3)ns2)CC1	none
COc1ccc2c(c1)OCC(Cc1ccc(OC)c(OC(C)=O)c1)C2=O (stereo not given)	TEAD-YAP block 51.6
c1cnc(Nc2nc(Nc3ccc(N4CCOCC4)cc3)c3ncn(-c4ccsc4)c3n2)cn1	TEAD-YAP block 46
CSCCC(NCCC(O)c1ccccc1)C(=O)O (stereo not given)	none
COc1cc(Nc2nc(Nc3nc4ccccc4n3C)nc3c2ncn3-c2ccsc2)cc(OC)c1OC	TEAD-YAP block 37
N#C/C(=C\c1ccccc1[N+](=O)[O-])c1nc2ccccc2s1	none
COc1cc(NC(=O)c2cccc(-n3cc(Nc4nnnn4-c4ccccc4)cn3)c2)ccc1N1CCOCC1	TEAD-YAP block 31.9
COc1cccc(N=C2NC(=O)/C(=C/c3ccc(OC)c(OC)c3)S2)c1	TEAD-YAP block 48
O=C(CCNc1ccc(OC(F)(F)F)cc1)c1cccs1	none
COc1cc(OC)cc(C(=O)Nc2ccc(-c3nc4ccc(C)cc4s3)cc2)c1	none
CC(C)c1ccccc1OCC(=O)NN1C(=O)c2ccccc2C1=O	TEAD-YAP block 34
COc1ccc(/C=C2\C(=O)Nc3ccc(Br)cc32)cc1	none
O=C(NCc1ccccc1)c1ccnc(-c2cccs2)c1	none
COc1ccc(C(=O)N2CCN(Cc3cc(OC)c(O)c(OC)c3)CC2)cc1	none
Cc1ccc(C)c(CN[C@H]2C[C@H]3C(=O)N[C@@H]([C@@H](C)O)C(=O)N3C2)c1	none
CCc1ccc(OCCn2ccnc2)cc1	none
CCOc1ccc(OCc2cccc(C(=O)OC)c2)cc1	TEAD-YAP block 85.1
Cc1ncoc1C(=O)N1CCC(Oc2ccc(C(=O)NCCc3ccccc3)cc2)CC1	TEAD-YAP block 50
c1ccc(-c2cnn(-c3ccnc(Nc4ccc(N5CCOCC5)cc4)c3)c2)cc1	TEAD-YAP block 45
O=C(Nc1ccc([N+](=O)[O-])cc1)Nc1ccon1	TEAD-YAP block 62
O=C(O)CCc1nn2c3ccccc3n(CCN3CCCCC3)c2nc1=O	none
O=C(Nc1ccc(C23CC4CC(CC(c5ccccc5)(C4)C2)C3)cc1)c1cc([N+](=O)[O-])ccc1Cl	TEAD-YAP block 59
O=c1oc2ccc3ccccc3c2cc1-c1cn2c(n1)sc1cc(Cl)ccc12	none
c1ccc(-n2cnc3c(Nc4ccc(N5CCOCC5)cc4)nc(Nc4ccc(-n5ccnc5)cc4)nc32)cc1	TEAD-YAP block 41
COc1ccccc1-c1cnc2ccc(NCc3cccs3)nn12	FBW7 activator 1.9
COc1ccc(-c2c(C)oc3cc(OS(C)(=O)=O)ccc3c2=O)cc1	TEAD-YAP block 37
COc1ccc(/C=C2/SC(=Nc3ccc(F)cc3)NC2=O)c(OC)c1	TEAD-YAP block 42
Oc1c(C(c2ccccc2Cl)N2CCCCC2)ccc2cccnc12 (stereo not given)	TEAD-YAP block 87
O=C(O)c1ccc(NC(=O)c2ccc(Oc3ccccc3)cc2)cc1	TEAD-YAP block 39
O=S(=O)(c1cccc2ccccc12)N1CCN(c2ncccn2)CC1	none
CC(=O)N(C1=C(NCCO)C(=O)c2ccccc2C1=O)c1cccc(Br)c1	TEAD-YAP block 86
O=NN(CCN(CN1C(=O)C(=O)c2ccccc21)N=O)CN1C(=O)C(=O)c2ccccc21	none
Cc1cc(C)cc(NC(=O)c2cnc3ccc(C)cn3c2=O)c1	none
O=C(c1cccnc1)N1CCN(Cc2ccccc2Br)CC1	none
COc1cccc(C2C(C#N)=C(N)N(N(C)C)C3=C2C(=O)CC(c2ccccc2)C3)c1OC (stereo not given)	TEAD-YAP block 55
O=C(Nc1ccccc1C(=O)N1CCCC1)c1ncoc1-c1ccccc1C(F)(F)F	TEAD-YAP block 63
CC(=O)Nc1nnc(-c2cccc([N+](=O)[O-])c2)s1	none
COc1ccc2c(c1)CC(C(=O)Nc1ccc(-c3cn[nH]c3)cc1C(=O)NCC#N)CO2 (stereo not given)	FBW7 activator 20
Cn1c(Nc2nc(Nc3ccc(N4CCOCC4)cc3)c3ncn(-c4ccccc4)c3n2)nc2ccccc21	TEAD-YAP block 33
CCN(CC)S(=O)(=O)c1ccc(N/N=C2\CC(=O)c3ccccc32)c([N+](=O)[O-])c1	none
Cc1ccccc1C(=O)N/N=C/c1cccc(O)c1O	TEAD-YAP block 59
CN1CC(=O)N2CCN(C(=O)Oc3ccc(F)cc3)C[C@@H]2C1=O	none
COc1ccc(CCNc2cc(N3CCCC3)ccc2[N+](=O)[O-])cc1OC	none
O=C(Nc1cccc(C(F)(F)F)c1)c1ccc([N+](=O)[O-])o1	TEAD-YAP block 36
CCOC(=O)c1ccc(Nc2c3c(nc4ccccc24)CCC3)cc1	TEAD-YAP block 42.3
CC(=O)Oc1ccc(-n2c(C)cc(/C=N/Nc3ccc([N+](=O)[O-])cn3)c2C)cc1	none
CCCOc1ccc(Oc2nc(NCC)cc(NC(C)(C)C)n2)nn1	none
COc1ccc(/C=C2\SC(=O)N(CCC(=O)O)C2=O)c(OC)c1	TEAD-YAP block 64
